Laboratory results taken from PubChem BioAssay AID504558 (Broad Institute, 2011).
The campaign covered roughly 350,000 compounds. About 2,400 (0.69%) were called active. The full list was thinned out, with actives kept by preference. A number with no mark means an inactive call. Rule as the data show it: active = inhibition above about 41%; inconclusive = no clear call, values can overlap the other calls; inactive = below that.

Assay: blockers of LMP1-induced NF-kB reporter signal – cell-based, luminescence, single point, primary screen (AID 504558);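 also: 0% = neutral control wells and 100% = reference inhibitor control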
Settings: LMP1-induced NF-kappaB luciferase reporter cells, at 12.5 µM, hits give high values
O=C(COC(=O)c1ccccc1C(=O)N1CCN(c2ccccc2)CC1)NCc1ccccc1 showed an inhibition of -5.9%.
For Cc1ccccc1-n1nc(C)c2cc(C(=O)NC3CC3)sc21, the inhibition was 48.8% (active).
Work on O=C(O)CCC(=O)N(Cc1ccccc1)Cc1ccccc1 yielded an inhibition of -12%.
Compound N#Cc1ccc(OCC(=O)Nc2nc(-c3ccccn3)cs2)cc1 has an inhibition of 23.6%.
With CC[C@]1(C(=O)OC)[C@H]2C(=O)N(Cc3ccccc3)C(=O)[C@H]2[C@H]2CN=C(SCc3ccc(C#N)cc3)N21 the inhibition was 61.8% (active).
COc1cc2ccccc2cc1C(=O)Nc1ccccc1C showed an inhibition of -76.9%.
For O=C(Nc1ccc(C(=O)N2CCOCC2)cc1)Nc1cccc(C(F)(F)F)c1, the inhibition was 65.4% (active).
CC1CCCN(C(=O)CN2C(=O)c3ccccc3S2(=O)=O)C1 (configuration not stated) gave an inhibition of -11.4%.
Work on CN1CCn2cnc(C(=O)NCC(=O)OC(C)(C)C)c2C1=O yielded an inhibition of 6.74%.
Work on CCCCCCNC(=O)O[C@H]1CN(C(=O)OC(C)C)N(C(=O)OC(C)C)[C@@H]2CN(S(=O)(=O)c3ccc(C)cc3)C[C@]12O yielded an inhibition of -5.81%.
CN(C)CCN(C(=O)C1CCCCC1)c1nc2cc3c(cc2s1)OCO3 gave an inhibition of 0.636%.
COc1ccc(CCNC(=O)CN(c2ccccc2)S(=O)(=O)c2ccccc2)cc1 gave an inhibition of -10.2%.
For COC(=O)CCNc1ccc2c(c1)OCCO2, the inhibition was 45.2% (active).
Compound Cc1ccc(S(=O)(=O)N(CCc2ccccc2)c2ccc3c(c2)C2CC3CCN2C(=O)OCc2ccccc2)cc1 (configuration not stated) has an inhibition of -3.7%.
With COc1ccc(CNc2ncnc3ccccc23)cc1 the inhibition was 41.7% (active).
CCN1C[C@@H]2[C@@H]3C(=O)N(Cc4ccccc4)C(=O)[C@@H]3[C@](Cc3ccccc3)(C(=O)OC)N2C1=NC1CCCCC1 gave an inhibition of 0.675%.
CC(=O)c1ccc(S(=O)(=O)N2CCN(C(=O)/C=C/c3ccc4ccccc4n3)CC2)cc1 showed an inhibition of -1.62%.
Compound Cc1cccc(-n2ncc3c(=O)[nH]c(SCC(=O)Nc4cc(C)on4)nc32)c1 has an inhibition of -3.93%.
CC(=NNC(N)=O)C1CC2CCC1CC2 (configuration not stated) gave an inhibition of 4.52%.
With CCc1cc(-c2nnn(CCC3COCCO3)c2CC)ccc1-c1cn(Cc2ccc3ccccc3c2)nn1 (configuration not stated) the inhibition was 0.755%.
In the case of O=C(C[C@H]1C[C@H]2c3cc(NS(=O)(=O)c4ccc(F)cc4)ccc3O[C@H]2[C@H](CO)O1)NCc1cc(F)ccc1F, the inhibition was 4.21%.
O=C(Cc1ccc([N+](=O)[O-])cc1)NCCS(=O)(=O)N1CCN(c2ccccc2)CC1 showed an inhibition of -3.09%.
In the case of CNC(=O)C[C@H]1C(=O)N(c2ccc(OC)cc2)C[C@@H]1Cc1ccccc1, the inhibition was -2.06%.
CCc1nnc(NC(=O)c2cc(S(=O)(=O)N3CCCCC3)ccc2C)s1 showed an inhibition of 2.74%.
For Cc1cc(=O)[nH]c(=S)[nH]1, the inhibition was 80.5% (active).
C[C@H]1CN([C@@H](C)CO)C(=O)CCCn2cc(nn2)CO[C@@H]1CN(C)S(=O)(=O)c1cccs1 showed an inhibition of 5.02%.
For S=C(NN=Cc1ccccn1)Nc1ccccn1, the inhibition was 76.3% (active).
With CCOc1cc(/C=C(/C#N)c2ccc(Cl)cc2)cc(Cl)c1OCC(=O)O the inhibition was 43.8% (active).
In the case of COc1cc(-c2nnc(NC(=O)CS(=O)(=O)c3ccc(Cl)cc3)o2)cc(OC)c1OC, the inhibition was 3.37%.
Compound CCOC(=O)c1c(NC(=O)COC(=O)c2ccc(S(=O)(=O)C(F)F)cc2)sc(C(=O)N(C)C)c1C has an inhibition of 1.83%.
O=C(O)C1=C(C(=O)O)C2CCC1C2 showed an inhibition of -22.4%.
In the case of CCCCCCCCCCOC(=O)C[N+](C)(C)CC1CCCCC1O (configuration not stated), the inhibition was 51% (active).
COc1cccc(OCC(=O)NCCS(=O)(=O)N2CCN(c3ccccc3)CC2)c1 showed an inhibition of 1.31%.
Work on COc1ccc(CN2C(=O)C(CC(=O)NCCCCc3ccccc3)CC(C(=O)N3CCOCC3)=C2C)cc1 (configuration not stated) yielded an inhibition of -8.73%.
For O=C(c1ccccc1)N1CCN(c2cc(-c3ccccc3)nc3cc(-c4cccc(Cl)c4)nn23)CC1, the inhibition was -2.14%.
With O=c1[nH]c2ccccc2n1C1CCN(CCOc2ccccc2)CC1 the inhibition was 5.46%.
COc1cc(CNC2CCCC2)c(Br)cc1OCc1ccccc1 gave an inhibition of -15.5%.
With O=C(O)CC(SCC(=O)Nc1ccc(Br)cc1)C(=O)O (configuration not stated) the inhibition was -3.51%.
COC(=O)C(C)NC(=O)COc1ccc2ccccc2c1 (configuration not stated) showed an inhibition of -5.65%.
C[C@H](CO)N1C[C@H](C)[C@@H](CN(C)Cc2ccc3c(c2)OCO3)OCc2cnnn2CCCC1=O gave an inhibition of 4.06%.
O=C(Nc1ccc(N2CCN(C(=O)c3cccs3)CC2)cc1)c1cccnc1Cl gave an inhibition of 6.16%.
In the case of O=C(c1ccc(N2CCCC2=O)cc1)N1CCN(c2ccc(C(F)(F)F)cc2[N+](=O)[O-])CC1, the inhibition was 5.85%.
For CSc1cc(C)[nH]c(=O)n1, the inhibition was -0.805%.
With Cc1nonc1C(=O)N/N=C/c1ccc(O)cc1 the inhibition was -10.7%.
O=C(Cc1ccccc1)N1N=C(c2ccncc2)CC1(O)C(F)(F)F (configuration not stated) gave an inhibition of 4.93%.
With O=C(CSc1nc2cc3c(cc2c(=O)n1CCC1=CCCCC1)OCO3)NCc1ccco1 the inhibition was 44.3% (active).
Work on COc1ccc(C(CNC(=O)c2ccc(OCc3cscn3)cc2)N2CCCC2)cc1 (configuration not stated) yielded an inhibition of -12%.
In the case of COc1ccc(C(=O)/C=C/Nc2ccccn2)cc1, the inhibition was 67% (active).
Compound CC1=C(C(=O)N2CCOCC2)CC(CC(=O)NCc2cccc3ccccc23)C(=O)N1CCC1=CCCCC1 (configuration not stated) has an inhibition of -1.54%.
For COc1ccccc1C(=O)Nc1cccc(C(=O)N2CCOCC2)c1, the inhibition was -6.8%.
COc1ccc(NC(=O)N(C)C[C@H]2Oc3ncc(C#C[C@@H](C)O)cc3C(=O)N([C@H](C)CO)C[C@H]2C)cc1 showed an inhibition of 3.12%.
With COc1cc(C(=O)N2CCOC23CCN(Cc2ccccc2)CC3)cc(OC)c1OC the inhibition was 4.75%.
CC1=C(C(=O)N2CCOCC2)CC(CC(=O)NCC2CCCCC2)C(=O)N1Cc1ccc(F)cc1 (configuration not stated) showed an inhibition of -0.637%.
Compound CC1=C(C(=O)N(C)C)CC(CC(=O)NCCN2CCOCC2)C(=O)N1Cc1ccccc1 (configuration not stated) has an inhibition of -6.42%.
In the case of CC(=O)c1ccc(Oc2cc(C)nc(-n3nc(C)cc3C)n2)cc1, the inhibition was 89.4% (active).
CC1C(=O)N(Cc2cn(Cc3ccco3)nn2)CCS(=O)(=O)N1Cc1ccc(-c2cccc(CO)c2)cc1 (configuration not stated) showed an inhibition of 4.76%.
Compound O=C(NN=Cc1ccc2c(c1)CCC2)c1ccccc1O has an inhibition of -10.8%.
